Screening data from PubChem.
TMEM16A inh: mouse TMEM16A channel inhibition, primary screen | actives 1.2% (n = 310,000) | HEK293 TMEM16A/YFP iodide influx fluorescence, ionomycin | normalized B-score (activity score, 25-100; higher = stronger inhibition) at 10 µM | Q8BHY3 | AID 588511;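 active = ratio plate-corrected score three or more library SD toward inhibition, starting fluorescence score within five deviations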;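 also: score derived from kinetic fluorescence span divided by baseline fluorescence per well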
CHT block: inhibitors of human choline transporter CHT. Q9GZV3. CHT-expressing cells, membrane potential dye, choline response; hits give low values. B-score at 10 µM. actives 0.86% (n = 310,000). AID 488975;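 active = B-score over 3 SD under the library average, and starting fluorescence ratio not unusually high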;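 also: choline stimulus applied at its EC90 after an EC20 pre-addition; B-score computed on integrated fluorescence ratio after choline addition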
TMEM16A act: mouse TMEM16A channel activation, primary screen; HEK293 TMEM16A/YFP-H148Q/I152L, iodide quench fluorescence; hits give low values; Q8BHY3; B-score at 10 µM; actives 0.3% (n = 340,000);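 active = fluorescence-ratio B-score plate-corrected deviation score at least 3 library SD below zero, with starting fluorescence score within 5 deviations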;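 also: channel opened by trigger with iodide after compound preincubation; score built on the fluorescence ratio of max minus min over baseline; more negative score means more quench and so TMEM16A activation or potentiation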
CHT PAM: allosteric activators of human choline transporter CHT. CHT-expressing cells, membrane potential dye, choline EC20; hits give high values; LV-AA mutant CHT in HEK293 cells. B-score at 10 µM. actives 0.49% (n = 310,000). AID 488977;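 active = initial fluorescence not abnormally high and integrated response B-score, plate-corrected, over 3 SD above library mean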
A number is an active result; i = inactive; nt = no result shown. Rows were chosen to be rich in hits. Some 2.4% of all compounds tested hit in one or more screens of this group.

SMILES	TMEM16A inh	CHT block	TMEM16A act	CHT PAM
CCOc1ccc(-n2c(C)c(C(=O)O)c3cc(OC)ccc32)cc1	i	i	i	i
C=CCc1c(C)nc(C)nc1N/N=C/c1ccccc1O	25	i	i	i
O=C(N/N=C/c1c(O)ccc2ccccc12)c1cccc(C(F)(F)F)c1	i	i	i	i
Cc1ccc(S(=O)(=O)N2CCN(c3ncnc4scc(-c5ccc(F)cc5)c34)CC2)cc1	i	i	i	i
COc1ccc(-c2c(-c3ccccc3)n(C)c3ccccc23)cc1	nt	nt	i	nt
CCOc1ccc(-n2ccc(=O)c(C(=O)Nc3ccc(S(=O)(=O)Nc4nccs4)cc3)n2)cc1	i	i	-23	i
CC[C@H](C)/C=C/C1=CC2=C(Cl)C(=O)[C@@]3(C)OC(=O)C(C(=O)[C@H](C)[C@@H](C)O)=C3C2=CO1	25	i	i	i
COc1ccc(CN(C)C(=O)c2ccccc2OCc2c(C)noc2C)c(OC)c1	nt	nt	i	nt
C/C(=N\Nc1ncc(Cl)cc1Cl)c1ccccn1	nt	nt	-7.78	nt
CC(CCC(C)C(C)(C)C)[C@@H]1CC[C@H]2C3C[C@H](OS(O)(=S)=S)[C@H]4C[C@H](OS(O)(=S)=S)[C@@H](OS(O)(=S)=S)C[C@]4(C)[C@H]3CC[C@]12C (stereo not given in full) (tested in a mixture with another compound)	nt	nt	-11.4	nt
O=C(CSc1ncn[nH]1)Nc1ccc(S(=O)(=O)Nc2ncccn2)cc1	i	i	i	i
Cc1c(CC(=O)N2C[C@H]3C[C@@H](C2)c2cccc(=O)n2C3)c(=O)oc2cc3occ(C(C)(C)C)c3cc12	i	i	i	i
Cc1ccn2c(NC(=O)C(C)(C)Oc3ccc(Cl)cc3)c(-c3cccs3)nc2c1	i	-7.9	i	i
CCCCC(CC(O)COCC(C)C)C(=O)NN (stereo not given)	i	i	i	i
CC(C)Cn1c(N)c(C(=O)COC(=O)c2ccc(F)cc2)c(=O)n(C)c1=O	i	i	i	i
CCOC(=O)C1=C(COC(=O)C2CC(=O)N(c3ccc(CC)cc3)C2)NC(=O)NC1C (stereo not given)	nt	nt	i	nt
COc1cc(SC)ccc1C(=O)N(CC(=O)Nc1ccccc1Br)Cc1ccco1	i	i	i	i
CCc1cc(/C(Cc2ccc3ccccc3n2)=N\O)c(O)cc1O	100	i	i	i
CCOc1ccccc1N(CC(=O)N1CCOCC1)S(=O)(=O)c1ccc(SC)cc1	nt	nt	-9.8	nt
O=C(O)/C=C1\NC(=O)c2ccccc21	i	i	i	i
N#CC1=C(SCC(=O)NC23CC4CC(CC(C4)C2)C3)NC(=O)C(C#N)C12CCCCC2 (stereo not given)	100	i	i	i
O=C(Nc1ccc([N+](=O)[O-])cc1)Nc1ccc(N2CCOCC2)c2nonc12	100	i	i	i
OCCOCCn1c(-c2ccccc2)nc(=S)c2c1CCCC2	i	i	i	6.4
COc1ccc(N=C2SC(CC(=O)Nc3ccccc3)C(=O)N2Cc2ccccn2)cc1 (stereo not given)	i	i	-5.75	i
COc1ccc2c(c1)cc1n2CCN2CCCN=C12	i	-6.23	i	i
SMILES	TMEM16A inh	CHT block	TMEM16A act	CHT PAM
CC1=CC(C)(C)N2C(=O)C3(C(C#N)=C(N)Oc4cc(O)ccc43)c3cccc1c32 (stereo not given)	i	i	i	i
CC(C)CCn1nnnc1C(C(C)C)N1CCC(C(N)=O)CC1 (stereo not given)	100	i	i	i
COC(=O)c1c[nH]c(=S)n1Cc1ccccc1	nt	nt	-5.4	nt
Cc1ccc(S(=O)(=O)N2CCN(c3ncnc4scc(-c5ccccc5)c34)CC2)cc1	nt	nt	-31	nt
N#CC(C#N)=C1c2cc(S(N)(=O)=O)ccc2-c2ccc(S(N)(=O)=O)cc21	nt	nt	i	nt
Fc1ccc(C(CCCn2nnc(-c3cccnc3)n2)c2ccc(F)cc2)cc1	100	i	i	i
Cc1ccc(OCCn2cc(C#N)c3ccccc32)cc1	100	i	i	i
CC(C)c1ccc(-c2csc3ncnc(N4CCN(C)CC4)c23)cc1	i	-11	i	i
FC(F)(F)c1cc(CCN2CCNC[C@H]2Cc2cccc3ccccc23)cc(C(F)(F)F)c1	i	i	-9.7	i
CC(C)(C)C1CCC2(CC1)C(C#N)=C(SCC(=O)NC1CCCCC1)NC(=O)C2C#N (stereo not given)	100	i	i	i
CCN1CCN(c2oc(-c3ccccc3C)nc2S(=O)(=O)c2ccccc2)CC1	nt	nt	i	nt
COC1=CC(=O)C(O)=C(CCCCCCC/C=C/CCCCCCCC2=C(O)C(=O)C=C(OC)C2=O)C1=O	100	i	i	i
COc1ccc(NC(=O)Cn2c3ccccc3c3nc4n(c(=O)c32)CCS4)cc1OC	i	i	-54	i
CCCC1CC(C)(/C(C)=N\NC(N)=S)OC1=O (stereo not given)	i	-9.26	i	i
Cc1nnc(SCc2nnc(-c3ccccc3Br)o2)s1	i	i	-7.9	i
Cc1ccc(NC(=O)CCN2C(=O)c3cccc([N+](=O)[O-])c3C2=O)c(Br)c1	i	i	i	i
O=C(/C=C/c1ccc(O)c(O)c1)c1ccccc1O	100	i	i	i
CC1(C)CC(=O)C(C2C3=C(CC(C)(C)CC3=O)Oc3c(Br)cc(Br)cc32)=C(O)C1 (stereo not given)	25	i	i	i
Cc1nnc(SCC(=O)N(C(C)C)C(C)C)[nH]c1=O	i	i	i	i
CCc1cccc(NS(=O)(=O)c2c(C)nc3sc(CC)nn3c2=O)c1	i	i	i	i
O=C(CCNS(=O)(=O)c1ccc(Br)s1)Nc1ccc(Cl)cc1	i	i	i	i
CN(Cc1ccccc1)C(=O)COc1ccc(C(C)(C)C)cc1	i	i	i	i
Cn1c(C(=O)Nc2ccc3c(c2)OCO3)cc2c(=O)n(C)c3ccccc3c21	i	i	-6.8	i
O=C(CSc1nc2ccccc2[nH]1)N1CCN(c2ccccc2)CC1	i	i	i	i
COc1cccc(CNCc2ccc(OC)cc2OC)c1	i	i	i	i
SMILES	TMEM16A inh	CHT block	TMEM16A act	CHT PAM
N#C/C(=C(/O)c1ccc(F)cc1)c1nc2ccccc2s1	25	i	i	i
Cc1nn(-c2ccccc2)c(Cl)c1/C=N/NC(=O)c1ccccc1NS(=O)(=O)c1cccs1	100	i	i	i
COc1ccc(C(C)=O)cc1CSC(=N)N	i	i	i	i
CCN1CCN(c2cc(C)c3cc(NC(=O)c4ccc(C)c(C)c4)ccc3n2)CC1	i	i	i	i
CCOC(=O)Cc1c(C)nc2c(-c3ccc(Cl)cc3)c(C)nn2c1C	i	i	-4.76	i
O=C(Nc1cc(S(=O)(=O)N2CCCCC2)ccc1Cl)c1ccccc1NS(=O)(=O)c1ccc(F)cc1	25	i	i	i
COc1ccc2cc(C(=O)Nc3ccccc3)sc(=O)c2c1OC	i	i	i	i
